According to PubChem BioAssay:

Biological target: NAD(+) hydrolase SARM1 (Homo sapiens) (UniProt Q6SZW1)
Test: SARM1 TIR NADase inhibitors, cell lysate, NAD-Glo luminescence (AID 1508614);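 further: higher remaining NAD means stronger inhibition of SARM1 NADase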
Settings: SAM-TIR HEK293T lysate NADase, at 1 µM, active compounds read high;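 active means compound whose remaining NAD level is above about 45 nM (limit read from the data); inactive means the rest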

NAD(+) hydrolase SARM1 (Homo sapiens), sequence (Q6SZW1 whole entry, looked up): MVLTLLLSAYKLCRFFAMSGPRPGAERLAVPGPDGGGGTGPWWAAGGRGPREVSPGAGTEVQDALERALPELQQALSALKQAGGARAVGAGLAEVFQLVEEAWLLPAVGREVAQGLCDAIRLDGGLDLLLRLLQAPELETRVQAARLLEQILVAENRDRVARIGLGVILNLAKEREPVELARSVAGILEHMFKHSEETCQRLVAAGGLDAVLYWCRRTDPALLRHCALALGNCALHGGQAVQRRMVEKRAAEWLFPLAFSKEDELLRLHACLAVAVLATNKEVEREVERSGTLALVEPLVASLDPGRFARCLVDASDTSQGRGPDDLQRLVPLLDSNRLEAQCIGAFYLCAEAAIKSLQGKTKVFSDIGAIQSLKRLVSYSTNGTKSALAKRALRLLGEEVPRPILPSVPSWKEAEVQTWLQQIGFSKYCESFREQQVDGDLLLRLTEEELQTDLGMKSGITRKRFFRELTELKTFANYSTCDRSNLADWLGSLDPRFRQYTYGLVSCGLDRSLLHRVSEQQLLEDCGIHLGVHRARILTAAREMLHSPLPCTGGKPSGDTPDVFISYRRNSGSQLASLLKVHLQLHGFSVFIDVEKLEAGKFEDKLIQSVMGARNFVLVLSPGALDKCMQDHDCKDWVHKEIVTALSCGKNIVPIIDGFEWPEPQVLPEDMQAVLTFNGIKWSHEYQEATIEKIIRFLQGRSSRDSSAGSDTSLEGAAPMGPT

Remaining NAD, inactive:
COCCCOc1ccnc(CS(=O)c2nc3ccccc3[nH]2)c1C (stereo not given) 10 nM
N=c1nc(N2CCCCC2)cc(N)n1O 10 nM
CC(C)NCC(O)COc1cccc2[nH]ccc12 (stereo not given) 10 nM
CCn1cc(C(=O)O)c(=O)c2ccc(C)nc21 10 nM
CN(C)C(=O)C(CCN1CCC(O)(c2ccc(Cl)cc2)CC1)(c1ccccc1)c1ccccc1 10 nM
Cc1cc(NS(=O)(=O)c2ccc(N)cc2)no1 10 nM
CCCC(CCC)C(=O)O 10 nM
O=C1CN(/N=C/c2ccc([N+](=O)[O-])o2)C(=O)N1 10 nM
COc1cc(Cc2cnc(N)nc2N)cc(OC)c1OC 10 nM
COC(=O)C1=C(C)NC(C)=C(C(=O)OCCN(C)Cc2ccccc2)C1c1cccc([N+](=O)[O-])c1 (stereo not given) 10 nM
O=C(CCCN1CCC(O)(c2ccc(Cl)cc2)CC1)c1ccc(F)cc1 10 nM
CC12CCC(CC1)C(C)(C)O2 10 nM
CC(C)(C)NCC(O)c1ccc(O)c(CO)c1 (stereo not given) 10 nM
COc1ccc2cc([C@H](C)C(=O)O)ccc2c1 10 nM
COc1c2occc2cc2ccc(=O)oc12 10 nM
CN/C(=C\[N+](=O)[O-])NCCSCc1ccc(CN(C)C)o1 10 nM
CNCCCN1c2ccccc2CCc2ccccc21 10 nM
CN1C(=O)CC[C@H]1c1cccnc1 22 nM
CCCC(=O)Nc1ccc(OCC(O)CNC(C)C)c(C(C)=O)c1 (stereo not given) 10 nM
O=C(O)CCc1nc(-c2ccccc2)c(-c2ccccc2)o1 10 nM
CC(C)OC(=O)C(C)(C)Oc1ccc(C(=O)c2ccc(Cl)cc2)cc1 10 nM
CC(C(=O)O)c1cccc(C(=O)c2ccccc2)c1 (stereo not given) 10 nM
CN1CCN(C2=Nc3cc(Cl)ccc3Nc3ccccc32)CC1 10 nM
Oc1ccc(O)cc1 10 nM
COC(=O)C1=C(C)NC(C)=C(C(=O)OC)C1c1ccccc1[N+](=O)[O-] 10 nM
